Compounds without any hit were thinned out: in the full panel of roughly 83,000, 20% have a hit.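 Each cell line was grown in a 96-well plate and treated with one concentration of compound for 48 hours. Values below 10 were considered active.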 A number with no mark means an inactive call. Activity calls are given as the source filed them.
How the values were obtained:
Assay in all cases: NCI-60 one-dose screen, 48 h (100 = growth as untreated, 0 = no growth, -100 = all killed)
[1] = tested on: K-562 leukemia; conditions: 10 µM unless noted
[2] = tested on: MALME-3M melanoma; conditions: 10 µM unless noted
[3] = tested on: MDA-MB-231 breast; conditions: 10 µM unless noted
[4] = tested on: RXF 393 renal; conditions: 10 µM unless noted
[5] = tested on: SF-268 CNS; conditions: 10 µM unless noted
[6] = tested on: SF-295 CNS; conditions: 10 µM unless noted
[7] = tested on: SF-539 CNS; conditions: 10 µM unless noted
[8] = tested on: UACC-257 melanoma; conditions: 10 µM unless noted
[9] = tested on: M14 melanoma; conditions: 10 µM unless noted
[10] = tested on: HCT-15 colon; conditions: 10 µM unless noted
[11] = tested on: HT29 colon; conditions: 10 µM unless noted
[12] = tested on: SNB-75 CNS; conditions: 10 µM unless noted
[13] = tested on: SNB-19 CNS; conditions: 10 µM unless noted
[14] = tested on: U251 CNS; conditions: 10 µM unless noted
[15] = tested on: PC-3 prostate; conditions: 10 µM unless noted
[16] = tested on: SK-MEL-5 melanoma; conditions: 10 µM unless noted
[17] = tested on: UACC-62 melanoma; conditions: 10 µM unless noted
[18] = tested on: LOX IMVI melanoma; conditions: 10 µM unless noted
[19] = tested on: SK-MEL-2 melanoma; conditions: 10 µM unless noted
[20] = tested on: SK-MEL-28 melanoma; conditions: 10 µM

| SMILES | growth [1] | growth [2] | growth [3] | growth [4] | growth [5] | growth [6] | growth [7] | growth [8] | growth [9] | growth [10] | growth [11] | growth [12] | growth [13] | growth [14] | growth [15] | growth [16] | growth [17] | growth [18] | growth [19] | growth [20] [%] |
| --- | --- | --- | --- | --- | --- | --- | --- | --- | --- | --- | --- | --- | --- | --- | --- | --- | --- | --- | --- | --- |
| COc1ccc(/C=C2\CCC/C(=C\c3ccc(OC)c(OC)c3)C2=O)cc1OC | 10.6% | 42.3% | 15% | -32.5% (active) | 30.5% | 1.26% (active) | 13.1% | 14% | -2.63% (active) | -8.77% (active) | 1.7% (active) | 0.689% (active) | 37.8% | 12.3% | 40.8% | 5.95% (active) | -2.18% (active) | -35% (active) | 86.4% |  |
| COCCN(C(=O)Cc1cccs1)C(C(=O)NCc1ccc(OC)cc1)c1ccc(C(C)C)cc1 (centres undefined) | 77% | 72.2% | 71.4% | 88.5% | 57.8% | 84.3% | 93.3% | 122% | 106% | 95.7% | 97.2% | 79.7% | 106% | 97.1% | 47.5% | 98.2% | 84.8% |  | 102% | 113 |
| Nc1cccc(Nc2cc(S(=O)(=O)O)c(N)c3c2C(=O)c2ccccc2C3=O)c1 | 101% | 105% | 107% | 119% | 101% | 118% | 101% | 97% | 103% | 96.7% | 96.3% | 82.2% | 101% | 95.5% | 100% | 103% | 106% | 85% | 100% |  |
| O=C1C(Cl)=C(NCc2ccco2)C(=O)c2ccccc21 | 70.6% | 54.6% | 68.1% | 101% | 103% | 75.8% | 115% | 58.7% | 77.4% | 81.3% | 67.9% | 87.1% | 98.8% | 70.2% | 82.7% | -75.6% (active) | 76% |  | 93.4% | 106 |
| Cc1cc2c(c(C)c1Cl)C(=O)/C(=C/c1ccco1)O2 | 98.5% | 102% | 82.3% | 124% | 109% | 109% | 101% | 97.4% | 93.2% | 70.8% | 98.3% | 76.7% | 95.2% | 96.2% | 98.5% | 69.9% | 88.7% | 93% | 102% |  |
| COC(=O)/C(CCC=C(C)C)=C1\[C@@H](OC(C)=O)C[C@@]2(C)[C@H]1C[C@@H](O)[C@H]1[C@@]3(C)CC[C@H](NCCO)[C@@H](C)[C@@H]3CC[C@@]12C | 94.8% | 93% | 106% | 109% | 104% | 101% | 101% | 107% | 94.2% | 103% | 104% | 100% | 98.4% | 103% | 102% | 102% | 98% | 94.2% | 109% |  |
| CCOC(=O)C1=C(C)c2ccc(OC)c(OC)c2C1 | 102% | 123% | 117% | 93.8% | 108% | 99.5% | 91.9% | 98.4% | 126% | 97.3% | 95% | 89.9% | 104% | 90.4% | 102% | 96.3% | 98.5% | 96.1% | 89.5% |  |
| CN(C)c1ccc(N=Cc2ccc(N3CCOCC3)cc2)cc1 | 56.6% | 81.8% | 48.2% | 130% | 84.7% | 83.3% | 31.6% | 84.8% | 71.2% | 77.3% | 84.2% | 81.3% | 90.9% | 46.6% | 54.1% | 82% | 84.8% | 74.3% | 67.2% |  |
| COc1ccc(C2=C(c3cccc(OC)c3)C(=O)c3ccc(C)nc3C2=O)cc1 | 19.9% | 52.4% | 29.4% | 33.3% | 48% | 56.2% | 43% | 67.8% | 42% | 18.6% | 87.8% | 23.6% | 43.9% | 37.6% | 52.1% | 34.6% | 46.7% | 30.6% | 42.8% |  |
| Nc1nonc1-n1nncc1-c1cccnc1 | 105% | 96.1% | 111% | 115% | 106% | 98.2% | 102% | 112% | 104% | 101% | 107% | 81.2% | 129% | 101% | 105% | 106% | 112% |  | 111% | 105 |
| CC(C)C[C@H](C(=O)N[C@H](C(N)=O)C(C)C)N1CC=CCN(OCc2ccccc2)S1(=O)=O | 100% [2.5 µM] | 113% [2.5 µM] | 93.4% [2.5 µM] | 111% [2.5 µM] | 108% [2.5 µM] | 114% [2.5 µM] | 99.9% [2.5 µM] | 91.2% [2.5 µM] | 100% [2.5 µM] | 104% [2.5 µM] | 102% [2.5 µM] | 69.7% [2.5 µM] | 94.7% [2.5 µM] | 97.1% [2.5 µM] | 98.5% [2.5 µM] | 106% [2.5 µM] | 98.8% [2.5 µM] | 95.7% [2.5 µM] | 98.9% [2.5 µM] |  |
| CCOC(=O)c1sc(-c2ccc(OS(=O)(=O)c3cccs3)c(C=O)c2)nc1C | 4.3% (active) | -5.26% (active) | -16.8% (active) | 19% | 9.2% (active) | -8.21% (active) | -26.2% (active) | 32.1% | -17.6% (active) | 1.42% (active) | 1.93% (active) | 4.62% (active) | 5.38% (active) | 2.52% (active) | 11.1% | -88.9% (active) | 2.43% (active) |  | 28.6% | 27.4 |
| O=C(Nc1ccc(F)c(Cl)c1)Nc1ccc(Cl)c(Cl)c1 | 15.4% | 57.5% | 76% | 72.8% | 88.1% | 36.6% | 80.3% | 84.1% | 53.6% | 53.1% | 51.8% | 79.7% | 92.8% | 63.4% | 77% | 59.6% | 58.9% |  | 79.7% | 70.1 |
| COc1cc(C2C3=C(COC3=O)N(CCO)c3cc4c(cc32)OCCO4)cc(OC)c1O (centres undefined) | 12.5% | 64.7% | 27.7% | -45.7% (active) | 46% | 2.74% (active) | -31.2% (active) | 46.2% | -22.4% (active) | 49.4% | 3.06% (active) | -17.9% (active) | 26.8% | 19.7% | 27.2% | 12.9% | 33.5% | 33% | 76.5% |  |
| CCCCN1CCN(c2ccc3nc(-c4ccc5nc(-c6ccc(OC)c(OC)c6)[nH]c5c4)[nH]c3c2)CC1 | -15.5% (active) | -62.3% (active) | -38.1% (active) | -98.5% (active) | 20.7% | 10.6% | -81.9% (active) | -3.47% (active) | -52.5% (active) | 46.1% | 5.94% (active) | 6.59% (active) | 0.577% (active) | -45.3% (active) | 14.3% | -34.4% (active) | -58.5% (active) | -81.4% (active) | -51.2% (active) |  |
| Cc1cccc2c(=O)c3c(sc12)c(N1CCNCC1)nc1ccccc13 | -23% (active) | 98.6% | 56.3% | 72.2% | 76.1% | 93.5% | 75.8% | 96.6% | 74% | 25.9% | 6.4% (active) | 50% | 82.6% | 59.9% | 69.9% | 80.2% | 89.9% | 10.3% | 98.2% |  |

Source: PubChem BioAssay (NCI)
